Compounds without any hit were thinned out: in the full panel of roughly 83,000, 20% have a hit.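 Plates (96-well) were seeded with cells, treated with compound at one concentration, and incubated for 48 hours before percent growth was determined.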 Unmarked numbers belong to inactive results. The source made the active and inactive calls. Rule for the calls: active = growth percent below 10; inactive = the rest.
The molecules below were run on HL-60(TB) leukemia (assay: NCI-60 one-dose screen, 48 h (100 = growth as untreated, 0 = no growth, -100 = all killed)). Conditions: 10 µM unless noted.

| SMILES | growth |
| --- | --- |
| O=C(CCCCCCN1CC(=O)N2[C@@H](c3cccc(Br)c3)c3[nH]c4ccccc4c3C[C@H]2C1=O)NO | 6.52% (active) |
| CCOC(=O)c1csc(NC(=O)CSc2nc3sc4c(c3c(=O)n2-c2ccc(Cl)cc2)CCCC4)n1 | 92.1% |
| CCN1CCN(Cc2ccc(C(=O)Nc3ccc(C)c(Oc4ccc(-c5[nH]nc6ncnc(N)c56)cc4)c3)cc2C(F)(F)F)CC1 | 139% |
| NC(=O)N1N=C(c2cc3ccccc3oc2=O)CC1c1cn(-c2ccccc2)nc1-c1ccc(Cl)cc1 (stereo not given) | 47% |
| Cc1ccc(/C=N/Nc2nc(Nc3ccccc3)nc(Nc3ccc(S(N)(=O)=O)cc3)n2)cc1 | 75.2% |
| Nc1c(C(=O)c2ccc(Br)cc2)oc2nc(-c3cnccn3)cc(-c3cccs3)c12 | 100% |
| O=C(Nc1nonc1-c1ccccc1)c1ccc(C(F)(F)F)cc1 | 79.1% |
| O=C(CCn1cc[n+](CC(=O)c2ccc(-c3ccccc3)cc2)c1)Nc1cccc2cccnc12 | 13.9% |
| COc1cc(/C=N/n2cnc3oc(-c4ccccc4)cc3c2=N)cc(CN2CCCCC2)c1O | -17.1% (active) |
| CNC(=O)c1cc(-c2ccc(NS(=O)(=O)c3ccc(C)cc3)cc2)nc2cccnc12 | 113% |
| COc1ccc(-c2cc(-c3ccc(N(C)C)cc3)n3c(n2)nc2ccccc23)cc1 | 18.4% |
| CC1(C)CC[C@]23CC[C@]4(C)[C@H](CC[C@@H]5[C@@]6(C)CCCN(CO)C(C)(C)[C@@H]6CC[C@]54C)[C@H]2[C@H]1OC3 | 36.6% |
| C#CCOc1ccc(/C=N/Nc2nc(-c3cc4cc(Br)cc(Br)c4oc3=O)cs2)cc1 | 85.9% |
| O=C1[C@@H]2Cc3c([nH]c4ccccc34)[C@@H](c3ccc(Cl)cc3)N2C(=O)CN1C1CCN(Cc2c(F)cccc2F)CC1 | 0.352% (active) |
| NS(=O)(=O)c1ccc(Nc2nc(N/N=C/c3ccc([N+](=O)[O-])cc3)nc(Nc3ccccc3)n2)cc1 | 35% |
| Cn1c(SCC(=O)c2ccco2)nc2ccccc2c1=O | 98.3% |
| O=C(Nc1ccc(N2CCOCC2)cc1)Nc1ccc2c(ccn2C(=O)c2cccc(F)c2)c1 | 96.7% |
| O=C(Nc1cc(Cl)cc(Cl)c1)Nc1ccc2oc(=O)ccc2c1 | 0.984% (active) |
| COc1ccc(N2C(=O)c3cc(OC)c(OC)cc3NC2SCc2ccccc2)cc1 (stereo not given) | 110% |
| O=C(/C=C1\C=CN(CCCCO)c2ccccc21)n1ccc2ccccc21 | 114% |

| SMILES | growth |
| --- | --- |
| C#C[C@]1(O)CC[C@H]2[C@@H]3CC=C4c5sc(-c6ccc(F)cn6)nc5CC[C@]4(C)[C@H]3CC[C@@]21C | 8.65% (active) |
| CCOC(=O)c1c(N)c(C#N)cn1Cc1ccc(Cl)cc1Cl | 60.6% |
| O=C(NNc1nc2cc(F)c(F)cc2n2c(CN3CC4CNCC4C3)ccc12)c1cnccn1 (stereo not given) | -1.93% (active) |
| CCCSc1nc(Nc2ccc(/C(C)=N\NC(N)=S)cc2)c(C#N)c(-c2ccccc2)n1 | 64% |
| COc1ccc(N/N=C/c2c(-c3ccc(S(C)(=O)=O)cc3)nc3ccccn23)cc1 | 39.4% |
| CC(C)[C@H]1c2[nH]c3ccccc3c2C[C@H]2C(=O)N(CCCCCCC(=O)NO)CC(=O)N12 | 96.1% |
| COc1c(N2CC3CCCNC3C2)c(F)cc2c(=O)c(C(=O)N/N=C/c3ccc(F)cc3)cn(C3CC3)c12 (stereo not given) | 72.8% |
| O=C(COc1ccc(/C=C2\C(=O)Nc3ccc(Cl)cc32)cc1)Nc1ccc(Cl)cc1 | 57.6% |
| COc1cc2nc(-c3ccc(C(F)(F)F)cc3)cc(OCCCNCC3CCCO3)c2cc1OC (stereo not given) | 11.9% |
| Cc1cccc(/C=C/C(=O)Nc2ncc(Cc3cccc(C)c3)s2)c1 | 0.463% (active) |
| CS(=O)(=O)c1ccc(-c2nc3ccccn3c2-c2nc3ccc([N+](=O)[O-])cc3[nH]2)cc1 | 95.7% |
| CCCN1C=C/C(=C\C(=O)n2ccc3ccccc32)c2ccccc21 | 87.4% |
| Cc1cc(NS(=O)(=O)c2ccc(NC(=O)CSc3nc4ccccc4c(=O)n3-c3ccccc3)cc2)no1 | 110% |
| N#Cc1c(-c2ccc(Cl)cc2)nc(SCc2ccc([N+](=O)[O-])cc2)nc1N1CCNCC1 | -53.3% (active) |
| O=c1oc2ccc(-c3ccc(F)cc3F)cc2c(=O)n1-c1ccc(Br)cc1F | 58.8% |
| Cc1ccccc1NC(=O)Nc1nc2ccc([N+](=O)[O-])cc2s1 | -27.7% (active) |
| O=C(NNc1nc2cc(F)ccc2n2c(CN3CCC(O)C3)ccc12)c1cnccn1 (stereo not given) | -14.8% (active) |
| O=C1[C@@H]2Cc3c([nH]c4ccccc34)[C@H](c3c(Cl)cccc3Cl)N2C(=O)CN1C1CCN(CC2CCCCC2)CC1 | -25.1% (active) |
| CS(=O)(=O)c1ccc(-c2nn(-c3ccccc3)cc2/C=N/NC(=O)c2ccncc2)cc1 | 81.1% |
| Cc1ccc(NC(=O)N[C@@H](Cc2cc(F)cc(F)c2)C(=O)NC2C(=O)N3C[C@H](O)C[C@H]3C(=O)N3CCCC[C@H]3C(=O)N[C@@H](CO)C(=O)N3C[C@H](C)C[C@H]3C(=O)O[C@H]2C)c(F)c1 (stereo not given in full) | 16.2% |

Reference: PubChem BioAssay (NCI)
